Hits are enriched below; roughly 1.6% of the tested compounds scored in any of these assays.
KCNQ2 block – inhibitors of rat KCNQ2 potassium channel | O88943 | CHO-K1 KCNQ2, FluxOR thallium flux, 20 min; active compounds read low | B-score at 10 µM | 310,000 compounds, 1.1% hits | AID 2156;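 active = fluorescence ratio B-score at most minus 3 library SDs, with starting brightness B-score within 2 library SDs, cut at about -5.5 in these data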
KCNQ2 pot – enhances the rat KCNQ2 potassium channel; CHO-K1 KCNQ2, FluxOR thallium flux fluorescence; active compounds read high; O88943; B-score at 10 µM; 310,000 compounds, 0.54% hits; AID 2239;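 active = fluorescence ratio B-score at least 3 SD of library B-scores, with initial fluorescence B-score within 3 of them, cut at about 5.3 in these data; same plate scores as AID 2156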;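 note: B-score of peak minus minimum over baseline fluorescence ratio after K+ and Tl+ stimulus; positive B-score means potentiation of KCNQ2 with more thallium influx and brighter signal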
Kir21 conf inh – confirmation of mouse Kir2.1 potassium channel inhibitors | Kir2.1-expressing cells, FluxOR thallium flux fluorescence; active compounds read low | Tl flux remaining, % of negative control (active compounds read low), % at 10 µM | 2,300 compounds, 41% hits | shares compounds with KCNQ2 pot;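 active = Primary-screen hit whose thallium flux fell at least 3 control SD below untreated wells in both duplicates, with normal baseline fluorescence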;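 note: 0% = blank wells without stimulus and 100% = stimulated no-compound controls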
HEK293 ctr – alters thallium flux in parental HEK293 cells, Kir2.1 counter-screen; shares compounds with KCNQ2 pot; FluxOR thallium flux fluorescence; 0% = unstimulated blank wells; FluxOR signal as % of negative control (100 = no effect), % at 10 µM; 2,300 compounds, 19% hits; AID 2105;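 active = dye signal at least 3 control SD above or below untreated wells in both duplicates, raw fluorescence within 3, either direction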;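 note: percent is based on the flux ratio of peak minus minimum fluorescence over baseline F0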
CHO-K1 ctr – parental CHO-K1 activity in KCNQ2 potentiator counter-screen; shares compounds with KCNQ2 pot; parental CHO-K1 cells, FluxOR thallium flux fluorescence; zero = vehicle mean+3SD, 100% = vehicle-minus-blank window; activity increase over 3SD of controls, % at 10 µM; 1,200 compounds, 43% hits;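 active = signal rise of at least 3 SD above the untreated control mean, in both duplicate wells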;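 note: counter screen of KCNQ2 potentiator hits so any rise reflects channel-independent effects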
KCNQ1 sel pot – human KCNQ1 counter-target activity of KCNQ2 potentiators; shares compounds with KCNQ2 pot; CHO KCNQ1 stable, FluxOR thallium flux fluorescence; beyond 3SD, as % of vehicle-control signal; activation over 3SD threshold, % at 10 µM; 1,200 compounds, 28% hits;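 active = fluorescence ratio rise of at least 3 SD of vehicle wells above their mean, in both replicate wells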;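 note: 0% = vehicle mean plus 3 SD and 100% = vehicle minus unstimulated blank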
Target sequence (P51787 whole entry, looked up): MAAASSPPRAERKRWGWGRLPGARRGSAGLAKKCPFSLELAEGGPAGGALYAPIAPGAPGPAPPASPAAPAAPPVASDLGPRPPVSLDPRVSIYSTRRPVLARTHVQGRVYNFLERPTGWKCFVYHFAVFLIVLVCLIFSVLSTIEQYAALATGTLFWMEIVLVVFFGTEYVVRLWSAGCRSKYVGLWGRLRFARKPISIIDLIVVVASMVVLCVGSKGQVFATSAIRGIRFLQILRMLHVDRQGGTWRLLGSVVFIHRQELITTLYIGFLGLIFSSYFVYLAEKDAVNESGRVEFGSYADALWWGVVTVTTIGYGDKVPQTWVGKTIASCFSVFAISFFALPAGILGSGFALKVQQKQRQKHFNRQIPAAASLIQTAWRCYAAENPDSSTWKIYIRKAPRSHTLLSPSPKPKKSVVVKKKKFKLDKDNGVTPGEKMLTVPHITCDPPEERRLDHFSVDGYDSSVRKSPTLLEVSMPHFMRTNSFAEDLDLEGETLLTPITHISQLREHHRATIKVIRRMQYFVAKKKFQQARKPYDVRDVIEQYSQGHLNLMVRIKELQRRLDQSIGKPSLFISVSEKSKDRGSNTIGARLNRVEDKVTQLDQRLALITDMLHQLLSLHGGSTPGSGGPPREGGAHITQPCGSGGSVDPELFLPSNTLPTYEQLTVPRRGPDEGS
KCNQ2 pot confirm – confirmation of rat KCNQ2 potassium channel potentiators | CHO-KCNQ2 cells, FluxOR thallium flux fluorescence | shares compounds with KCNQ2 pot | potentiation, less the hit threshold, % at 10 µM | 1,200 compounds, 68% hits;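 active = fluorescence ratio rising 3 SD or more over the vehicle control mean in both replicates, plus primary screen hit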;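 note: peak minus minimum thallium fluorescence divided by baseline after K/Tl stimulus; 0% = vehicle mean plus 3 SD and 100% = vehicle minus unstimulated blank difference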
Kir21 spec – tests whether KCNQ2 potentiators also affect mouse Kir2.1; shares compounds with KCNQ2 pot; HEK293 Kir2.1, FluxOR thallium flux fluorescence; activity over 3SD threshold, % at 10 µM; 1,200 compounds, 2% hits; AID 2345;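 active = fluorescence ratio rise of at least 3 SD above the vehicle-control mean, seen in both replicates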;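 note: 0% = vehicle mean plus 3 SD and 100% = vehicle minus no-stimulus blank window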
KCNQ2 W236L pot – potentiates the retigabine-insensitive rat KCNQ2 W236L mutant channel; current increase over 3SD of negative controls (%), active compounds read high, % at 25 µM; CHO KCNQ2-W236L, automated patch clamp current; 940 compounds, 10% hits; shares compounds with KCNQ2 pot;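 active = current increase at least 3 SD of the untreated controls above them in both duplicate recordings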
An asterisk follows results filed as active.

Results for CC(O)CNCCCOc1ccc(Cl)cc1C(C)(C)C (configuration not stated) ?
KCNQ2 block: inactive; Kir21 conf inh: 32%*; HEK293 ctr: inactive

Results for Cc1ccc(C2c3[nH]c4ccccc4c3C[C@H]3C(=O)N(c4ccccc4C(=O)N4CCC[C@H]4C(=O)O)C(=O)N23)cc1 (some centres not stated) ?
KCNQ2 block: inactive; KCNQ2 pot: 1.3

What do the screens show for `Cc1ccc(NC(=O)CSC(N)=O)cc1Cl`?
KCNQ2 block: inactive; KCNQ2 pot: 5.3; Kir21 conf inh: inactive; HEK293 ctr: inactive; CHO-K1 ctr: -24; KCNQ1 sel pot: -22; KCNQ2 pot confirm: 3.0*; Kir21 spec: -42; KCNQ2 W236L pot: inactive

What do the screens show for `COCCSc1nnc(NC(=O)C2CC(=O)N(CCc3ccc(F)cc3)C2)s1` (configuration not stated)?
KCNQ2 block: inactive

Results for COc1ccc(C(=O)n2c(SC)nc3cc4c(cc32)OCCO4)cc1 ?
KCNQ2 block: inactive

Results for N#CCc1cc2ccc3cccc4ccc(c1)c2c34 ?
KCNQ2 block: inactive

How did Cn1nc(C(F)(F)F)c(/C=N/OC(=O)c2ccccc2)c1SCc1ccc(Cl)cc1 do in these assays?
KCNQ2 block: inactive

Results for O=[N+]([O-])c1cc([N+](=O)[O-])c2cccnc2c1Oc1ccccc1O ?
KCNQ2 block: inactive; Kir21 conf inh: 62%*; HEK293 ctr: 65%*

How did N=C1C2=C3Sc4ccccc4N3CCCC2=NN1c1cccc(S(=O)(=O)O)c1 do in these assays?
KCNQ2 block: inactive

How did NC(=O)CN1C(=O)NC2(CCCc3ccccc32)C1=O (configuration not stated) do in these assays?
KCNQ2 block: inactive; KCNQ2 pot: 1.6

How did O=C(c1cccs1)N1CCCC(c2nc3c(nnn3Cc3ccccc3Cl)c(=O)[nH]2)C1 (configuration not stated) do in these assays?
KCNQ2 block: inactive

How did CC[C@@H](C)[C@H](NC(=O)OC(C)(C)C)c1nnc(S(=O)(=O)Cc2cc(C)ccc2C)o1 do in these assays?
KCNQ2 block: inactive; Kir21 conf inh: inactive; HEK293 ctr: inactive

What do the screens show for `CCCN(c1nc(C)cc(OC)n1)S(=O)(=O)c1ccccc1`?
KCNQ2 block: inactive; Kir21 conf inh: 50%*; HEK293 ctr: inactive

Results for CCOCCCN1CC(=O)N2[C@@H](Cc3c([nH]c4ccccc34)C2(C)C)C1=O ?
KCNQ2 block: inactive; KCNQ2 pot: 1.9

Results for O=C(c1c[nH]c(C(=O)C(Cl)(Cl)Cl)c1)c1ccc(F)cc1Cl ?
KCNQ2 block: inactive; KCNQ2 pot: 6.6*; Kir21 conf inh: inactive; HEK293 ctr: inactive; CHO-K1 ctr: -4; KCNQ1 sel pot: -20; KCNQ2 pot confirm: 4.6*; Kir21 spec: -40; KCNQ2 W236L pot: inactive

Results for CNS(=O)(=O)c1cn(CC(=O)NCc2cccc(OC)c2)cc1S(=O)(=O)NC ?
KCNQ2 block: inactive; KCNQ2 pot: 2.3

What do the screens show for `CC(C)c1nc2n[nH]c(N)c2c2c1CCCC2`?
KCNQ2 block: inactive; KCNQ2 pot: 2.2; Kir21 conf inh: 40%*; HEK293 ctr: inactive

Results for O=C(Cc1ccccc1)c1ccccc1C(=O)N1CCCCC1 ?
KCNQ2 block: inactive; KCNQ2 pot: 0.32

What do the screens show for `Cc1nonc1OCCNC(=O)C12CC3CC(CC(C3)C1)C2`?
KCNQ2 block: inactive; KCNQ2 pot: 13*; Kir21 conf inh: inactive; HEK293 ctr: 74%*; CHO-K1 ctr: 74*; KCNQ1 sel pot: -20; KCNQ2 pot confirm: -14; Kir21 spec: -41

How did COc1ccc(Br)cc1S(=O)(=O)N1CC(C)OC(C)C1 (configuration not stated) do in these assays?
KCNQ2 block: inactive; KCNQ2 pot: 2.9; Kir21 conf inh: 56%*; HEK293 ctr: inactive

Results for O=C(c1ccc(F)cc1)C1CCN(C(=S)Nc2ccc(F)cc2)CC1 ?
KCNQ2 block: inactive

How did CCCN(CCC)S(=O)(=O)c1ccc(Cl)c(OC)c1 do in these assays?
KCNQ2 block: inactive; Kir21 conf inh: 55%*; HEK293 ctr: inactive

What do the screens show for `CCN(C(=O)c1ccc2c(SCC(=O)O)c3c(nc2c1)CCC3)c1cc(Cl)ccc1OC`?
KCNQ2 block: inactive; KCNQ2 pot: 0.96

How did CCOC(=O)C1CCCN(C(=O)c2cc(S(=O)(=O)N3CCCCC3)ccc2Cl)C1 (configuration not stated) do in these assays?
KCNQ2 block: inactive

Results for COCCc1nc2ccc(C(=O)N(C)Cc3cccc(-n4cccn4)c3)cc2o1 ?
KCNQ2 block: inactive; KCNQ2 pot: 0.4

How did CC(=O)n1cc(C(C[N+](=O)[O-])SCCN)c2ccccc21 (configuration not stated) do in these assays?
KCNQ2 block: -7.3*; KCNQ2 pot: -7.3; Kir21 conf inh: 50%*; HEK293 ctr: 76%*

What do the screens show for `Cc1ccccc1CN1CCC(n2nccc2NC(=O)CCCc2ccccc2)CC1`?
KCNQ2 block: inactive; KCNQ2 pot: 0.07

How did Nc1ncnc2c1cnn2-c1ccccc1 do in these assays?
KCNQ2 block: inactive; KCNQ2 pot: 1.2

Results for C=CCn1cc(F)c(=O)n(CC=C)c1=O ?
KCNQ2 block: inactive

How did CC(C)(C)N(NC(=O)OCc1ccccc1)C(=O)c1ccccc1 do in these assays?
KCNQ2 block: inactive

What do the screens show for `CC(C(Sc1ccccc1N)c1ccccc1)[N+](=O)[O-]` (configuration not stated)?
KCNQ2 block: inactive; Kir21 conf inh: 52%*; HEK293 ctr: inactive

How did Cc1ccc(S(=O)(=O)c2nnn3c2nc(N2CCN(c4ccccn4)CC2)c2ccccc23)cc1C do in these assays?
KCNQ2 block: inactive; KCNQ2 pot: 0.04

Screening data (PubChem)
